The nature of test [1]: qHTS assay to identify small molecule antagonists of the retinoid acid receptor (RAR) signaling pathway - cell viability counter screen (AID 1159551). Also: nearly all actives have a fitted effect of over 35% in size. Also: potency is read from the fitted curve at half-maximal effect. The procedure, abridged: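 C3RL4 RARE-luciferase line; cpds + retinol 1 uM final, 6 h, 37 C/5% CO2; CellTiter-Glo ATP luminescence, 30 min RT.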
(In general: Quantitative high-throughput screening tests each substance at several concentrations.)

Test [2] is described as follows: qHTS assay to identify small molecule antagonists of the retinoic acid receptor (RAR) signaling pathway (AID 1159552; also: nearly all actives have a fitted effect of over 50% in size; also: potency is read from the fitted curve at half-maximal effect). The method, boiled down: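 Using a RARE-driven luciferase construct in C3RL4 cells, retinol at 1 uM final provided the agonist stimulus while compounds were co-applied. After 6 hours at 37 C, luminescence was recorded to flag inhibitors of retinol signaling.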

The target of test [3] is Luciferin 4-monooxygenase (Photinus pyralis) (UniProt P08659). In words: qHTS assay to identify small molecule inhibitors of firefly luciferase (AID 1224835). Also: nearly all actives have a fitted effect of over 25% in size. Also: potency is read from the fitted curve at half-maximal effect. The method, boiled down:
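Inhibition of purified Photinus luciferase is measured by luminescence. Substrate levels (D-luciferin, ATP) sit at their KM values. Each compound is tested in a concentration series.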

A short description of test [4]: qHTS assay to identify small molecule agonists of the constitutive androstane receptor (CAR) signaling pathway - cell viability counter screen (AID 1224836). Also: series mostly up to about 92 µM; nearly all actives have a fitted effect of over 45% in size. The method, boiled down:
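Multiplexed viability check: HepG2-CYP2B6-hCAR cells, 15-point compound dosing, 0.75 uM PK11195 final, 23 h at 37 C, CellTiter-Fluor fluorescence.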

Test [5] in a line: qHTS assay to identify small molecule antagonists of the constitutive androstane receptor (CAR) signaling pathway - cell viability counter screen (AID 1224837). Also: nearly all actives have a fitted effect of over 45% in size. Also: potency is read from the fitted curve at half-maximal effect. The method, boiled down: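 Read-out: CellTiter-Fluor fluorescence after 23 hr at 37 C/5% CO2. Cells: HepG2 double-stable for hCAR and CYP2B6-2.2kb. Compounds tested at 15 concentrations in the presence of CITCO, final concentration 50 nM.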

Test [6] addresses Nuclear receptor subfamily 1 group I member 3 (Homo sapiens) (UniProt Q14994). As to the kind of experiment: qHTS assay to identify small molecule agonists of the constitutive androstane receptor (CAR) signaling pathway (AID 1224839). Also: nearly all actives have a fitted effect of over 15% in size. Also: potency is read from the fitted curve at half-maximal effect. The procedure, abridged: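 Using human hepatoma HepG2 cells engineered with hCAR and a CYP2B6-2.2kb reporter, 15-concentration compound series were incubated 24 h alongside PK11195 at 0.75 uM final, with luminescence quantified afterwards.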

Test [7] can be described thus: qHTS assay to identify small molecule antagonists of the estrogen related receptor signaling pathway with the pleiotropic PPARgamma coactivator (PGC) from Tox21 10K library - cell viability counter screen (AID 1224840; active = well fitted cell-killing curve with a large enough effect in the repeat runs, not every such curve was filed as active; also: nearly all actives have a fitted effect of over 40% in size; also: potency is read from the fitted curve at half-maximal effect). The procedure, abridged: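 Fluorescence read-out of CellTiter-Fluor viability reagent, added after cells had been exposed to compound in DMSO for 17.5 h at 37 C; 30 min development at 37 C/5% CO2. Cells: PGC/ERR line, 2,000/well.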

In test [8] the target is Thyrotropin receptor (Homo sapiens) (UniProt P16473). In words: qHTS assay to identify small molecule agonists of the thyroid stimulating hormone receptor (TSHR) signaling pathway (AID 1224843; calls by dose curve; also: nearly all actives have a fitted effect of over 45% in size). The method, boiled down: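 A cell-based cAMP HTRF format was run in TSHR-transfected HEK293 cells, 800 per well. Treatment: 30 min, room temperature. Detection: 1 h with labelled cAMP and anti-cAMP cryptate. Concentration-response over 15 points, three replicates.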
Chain of Thyrotropin receptor (Homo sapiens) (P16473 whole entry, looked up): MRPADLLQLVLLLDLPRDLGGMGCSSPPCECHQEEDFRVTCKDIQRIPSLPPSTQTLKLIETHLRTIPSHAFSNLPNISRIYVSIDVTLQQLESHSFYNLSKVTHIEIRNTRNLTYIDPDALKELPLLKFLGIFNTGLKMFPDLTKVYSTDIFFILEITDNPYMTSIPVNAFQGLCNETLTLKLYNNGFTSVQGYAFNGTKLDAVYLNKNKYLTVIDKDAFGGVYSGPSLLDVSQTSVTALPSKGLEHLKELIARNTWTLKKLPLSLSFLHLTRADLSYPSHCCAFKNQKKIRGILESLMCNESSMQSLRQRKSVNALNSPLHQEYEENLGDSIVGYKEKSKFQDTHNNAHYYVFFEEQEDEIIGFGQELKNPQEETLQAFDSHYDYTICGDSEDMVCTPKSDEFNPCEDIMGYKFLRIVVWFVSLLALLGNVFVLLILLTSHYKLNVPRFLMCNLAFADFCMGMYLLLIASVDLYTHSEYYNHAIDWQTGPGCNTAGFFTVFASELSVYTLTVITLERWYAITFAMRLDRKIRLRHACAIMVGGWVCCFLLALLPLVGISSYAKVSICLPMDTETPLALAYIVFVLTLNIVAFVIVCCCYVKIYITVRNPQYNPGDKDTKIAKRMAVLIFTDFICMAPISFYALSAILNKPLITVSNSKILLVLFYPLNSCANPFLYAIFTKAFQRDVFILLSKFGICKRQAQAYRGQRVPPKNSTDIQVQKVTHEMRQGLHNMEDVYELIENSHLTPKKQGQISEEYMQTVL

Test [9] concerns the target Nuclear receptor subfamily 1 group I member 3 (Homo sapiens) (UniProt Q14994). As to the kind of experiment: qHTS assay to identify small molecule antagonists of the constitutive androstane receptor (CAR) signaling pathway (AID 1224838).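 Also: HepG2 cells stably expressing hCAR with CYP2B6 luciferase reporter stimulated by CITCO; nearly all actives have a fitted effect of over 40% in size.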 The procedure, abridged: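 Read-out: ONE-Glo luciferase luminescence after 30 min at room temperature. HepG2-CYP2B6-hCAR double-stable cells, compounds in 15-point titration plus 50 nM CITCO final, 24 h at 37 C/5% CO2.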

A short description of test [10]: qHTS assay to identify small molecule antagonists of the estrogen related receptor signaling pathway with the pleiotropic PPARgamma coactivator (PGC) from Tox21 10K library (AID 1224841; call rule not given here; also: actives are mostly falling curves and most rising ones were filed inactive; nearly all actives have a fitted effect of over 50% in size; also: potency is read from the fitted curve at half-maximal effect). The method, boiled down:
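Luminescence read-out (One-Glo luciferase reagent, 30 min at room temperature) from PGC/ERR cells exposed to DMSO-dissolved test compounds for 18 h at 37 C; cells, 2,000 per well, had been preincubated 6 h before compound transfer.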

Test [11] in a line: qHTS assay to identify small molecule agonists of the hypoxia (HIF-1) signaling pathway - cell viability counter screen (AID 1224844; calls by dose curve; also: nearly all actives have a fitted effect of over 50% in size; also: potency is read from the fitted curve at half-maximal effect). The procedure, abridged:
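CellTiter-Glo luminescence read-out, 30 min RT, taken in the same wells as the beta-lactamase HRE reporter assay; HRE-bla ME-180 cells, 0.5% dialyzed FBS, 17 hr compound treatment at 37C, 5% CO2.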

The nature of test [12]: qHTS assay to identify small molecule antagonists of the estrogen related receptor (ERR) signaling pathway from Tox21 library - cell viability counter screen (AID 1224834). Also: nearly all actives have a fitted effect of over 30% in size. Also: potency is read from the fitted curve at half-maximal effect. The procedure, abridged: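 Multiplexed viability counter screen in ERR cells: 17.5 h compound exposure at 37 C, CellTiter-Fluor added, 30 min at 37 C/5% CO2, fluorescence read.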
Test [13] in a line: qHTS assay to identify small molecule agonists of the estrogen related receptor signaling pathway with the pleiotropic PPARgamma coactivator (PGC) from Tox21 10K library (AID 1224842). Also: nearly all actives have a fitted effect of over 15% in size. The method, boiled down: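 Luminescence from One-Glo (30 min, room temperature) measured after PGC/ERR cells had 18 h at 37 C with pinned compound (23 nL in DMSO). Cells had been seeded at 2,000 per well and pre-incubated 6 h.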

Values joined by “and” are separate entries in the source; they are usually repeats but may differ in a detail not shown here. Identical values can stand only once. Results filed as inconclusive are left out. Unmarked numbers belong to inactive results. Active and inactive are the calls of the source. Unless noted, calls follow the shape of the dose curve; as a rule, active = well fitted curve in the direction sought with a large enough effect in the repeat runs; inconclusive = weak or mixed curves; inactive = no such curve, though single readings can be large; an effect the other way counts as inactive or inconclusive.

Chain of Nuclear receptor subfamily 1 group I member 3 (Homo sapiens) (Q14994 whole entry, looked up): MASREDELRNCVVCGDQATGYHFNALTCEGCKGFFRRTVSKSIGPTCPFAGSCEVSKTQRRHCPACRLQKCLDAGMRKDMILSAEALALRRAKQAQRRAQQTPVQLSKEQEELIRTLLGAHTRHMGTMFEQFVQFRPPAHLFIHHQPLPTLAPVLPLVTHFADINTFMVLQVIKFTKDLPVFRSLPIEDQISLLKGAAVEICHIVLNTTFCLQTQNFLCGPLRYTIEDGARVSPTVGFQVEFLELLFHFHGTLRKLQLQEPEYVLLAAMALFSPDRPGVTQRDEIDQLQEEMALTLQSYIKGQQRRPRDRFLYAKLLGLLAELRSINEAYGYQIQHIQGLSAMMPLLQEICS
Chain of Luciferin 4-monooxygenase (Photinus pyralis) (P08659 whole entry, looked up): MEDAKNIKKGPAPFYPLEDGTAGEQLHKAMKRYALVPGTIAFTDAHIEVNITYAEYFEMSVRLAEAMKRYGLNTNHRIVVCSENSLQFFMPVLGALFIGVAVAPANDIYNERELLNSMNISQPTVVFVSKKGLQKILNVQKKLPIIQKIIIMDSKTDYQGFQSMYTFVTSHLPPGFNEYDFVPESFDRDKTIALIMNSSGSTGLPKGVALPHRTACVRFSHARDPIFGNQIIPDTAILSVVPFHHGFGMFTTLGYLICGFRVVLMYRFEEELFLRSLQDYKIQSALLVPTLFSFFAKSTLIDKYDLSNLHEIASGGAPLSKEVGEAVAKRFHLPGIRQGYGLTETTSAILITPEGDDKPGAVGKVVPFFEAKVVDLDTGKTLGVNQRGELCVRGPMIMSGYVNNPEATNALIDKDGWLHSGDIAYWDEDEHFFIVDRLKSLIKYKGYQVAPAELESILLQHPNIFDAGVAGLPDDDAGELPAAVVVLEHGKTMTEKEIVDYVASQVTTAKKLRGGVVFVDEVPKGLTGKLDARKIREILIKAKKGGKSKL

For `O=c1cccccc1O`, the Potency entry in test [1], in test [2], in [3], in [4], in test [5] and in test [6] was “inactive” each time. The Potency entry in test [7] and in [8] was “inactive” throughout.

Turning to `O=C1c2ccccc2Cc2ccccc21`, the Potency entry in test [1], in test [2], in [3], in test [4], in test [5] and in test [9] was “inactive” throughout. Further, the Potency result in test [7], in [10], in test [8] and in test [11] was “inactive” each time. The Potency in [6] was 21.8 µM (active).

For the compound `Cc1cccc2c1cc1ccc3cccc4ccc2c1c34`, the Potency result in test [1], in test [2], in test [12], in test [3], in [9] and in [7] was “inactive” throughout. Moreover, in test [11], the Potency entry is “inactive”. Moreover, the Potency in [6] was 15.7 µM (active).

With `COc1cccc(N)c1`, the Potency entry in test [1], in test [2], in test [4], in [5], in test [6] and in test [7] was “inactive” each time. The Potency entry in [8] and in test [11] was “inactive” each time.

`Nc1ccccc1O`: the Potency result in test [1], in test [2], in test [3], in test [9], in test [13] and in test [8] was “inactive” throughout. In addition, the results for the Potency in test [12] and in test [6] were 60.3 µM (active) and 24 µM (active), respectively.

In the case of `Cc1cc(C2CCCCC2)n(O)c(=O)c1`, the Potency result in test [1], in test [2], in test [3] and in test [8] was “inactive” each time. Moreover, the Potency in test [12] is 9.44 µM (active); in [5], 29.8 µM (active); in test [7], 26.6 µM (active).

Regarding `CCCC(=O)OC[C@@H](OC(=O)CCC)[C@@H](OC(=O)CCC)[C@H](Cn1c2nc(=O)[nH]c(=O)c-2nc2cc(C)c(C)cc21)OC(=O)CCC`, the Potency entry in test [1], in [2], in test [3], in test [6], in test [13] and in test [8] was “inactive” throughout. Also, the Potency in [10] was 23.7 µM (active).

For the compound `O=C(c1ccc(O)cc1O)c1ccc(O)cc1O`, the Potency result in [1], in [2], in [4], in test [5], in [9] and in test [6] was “inactive” each time. Also, the Potency entry in test [7], in test [8] and in test [11] was “inactive” throughout. The Potency in test [3] was 40 µM (active) and 44.8 µM (active).

`CCCCc1oc2ccc(NS(C)(=O)=O)cc2c1C(=O)c1ccc(OCCCN(CCCC)CCCC)cc1`: the Potency in test [1] was 26.6 µM (active); in test [2], 16.8 µM (active); in [12], 21.1 µM (active); in test [7] it was 18.8 µM (active); in [11], 15.1 µM (active). The Potency entry in test [3], in [6] and in test [8] was “inactive” throughout.

As for `CNc1ccc(O)cc1`, the Potency in test [1] is 27.3 µM (active); in [2] it was 27.3 µM (active); in test [12], 43.2 µM (active); in [3], 39.8 µM (active); in test [7] it was 48.5 µM (active); in test [11], 21.8 µM (active). For the same compound, in test [13], the Potency result is “inactive”.

(Values after PubChem BioAssay (Tox21).)
